Pf growth 96h: P. falciparum growth inhibition at 96 hour, primary screen for plastid delayed-death inhibitors; P. falciparum luciferase reporter growth, 96 h; Potency, µM (doses to about 28.7 µM), for inactives: at the highest dose activity change, negative = inhibition, usual class: inhibitors; 320,000 tested, 6.9% active; AID 504834; further: potency means the concentration at half of the fitted maximal effect; on the % scale 0 is the no-effect control and ±100 the full control effect
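P. falciparum expressing integrated firefly luciferase grown in erythrocytes (2% hematocrit, 0.05% parasitemia final) with compounds for 96 hours at 37 C, 5% CO2. Growth inhibition read as loss of luminescence after adding luciferase detection reagent.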
NS1 function inh: blocks influenza NS1 protein function; Potency, µM (series often up to 46.1 µM), for inactives: at the highest dose activity, positive = more growth; 270,000 tested, 0.4% active; AID 2326; calls by dose curve; further: potency means the concentration at half of the fitted maximal effect; actives are rising curves; nearly all actives have a fitted effect of over 50% in size
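Read-out: OD600 growth recovery of NS1-expressing budding yeast. Cells grown overnight at 30C in -URA glucose medium, washed, resuspended and diluted 1:100 in 2% galactose assay medium, pH 6.0. Same strain lacking NS1 served as positive control.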
Shiga toxin inh: inhibitors of Shiga toxin in Vero cells | inhibition, % at 38.7 µM | Vero cells, Shiga toxin protein synthesis inhibition reporter | 290,000 tested, 9.2% active; in the data active means inhibition mostly above about 28%, no sharp cut-off; inactive means mostly below about 43%; further: 0% is about no effect
Pf growth 48h: P. falciparum growth inhibition at 48 hours (one generation); P. falciparum luciferase growth in erythrocytes, 48 h; Potency, µM (top dose mostly 28.7 µM), for inactives: at the highest dose activity change, negative = inhibition, hits mostly inhibitors; 310,000 tested, 5.9% active; further: potency means the concentration at half of the fitted maximal effect; on the % scale 0 is the no-effect control and ±100 the full control effect
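In quantitative HTS format, infected erythrocytes bearing luciferase-reporter parasites were treated for a single generation at 37 C. Luminescence after adding detection reagent served as the growth measure.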
Cycloheximide cs: counter-screen hit for Shiga toxin inhibitors, cycloheximide; 300,000 tested, 12% active; max response, %; cell reporter, cycloheximide protein synthesis inhibition counterscreen; in the data active means max response mostly above about 13%, no sharp cut-off; inactive means mostly below about 14%; further: read at 38.3 µM for the half of the compounds with a filed dose; 0% is about no effect
Starred values were filed as active, the others as inactive; i = inactive; ? = inconclusive; nt = no result shown; [ ] = remark or other dose. Hits are enriched below; roughly 21% of the tested compounds scored in any of these assays. Unless noted, the call rests on the fitted dose curve; in most records, active means well fitted inhibition curve with a large enough effect; inconclusive means small, poorly fitted or top-dose-only effect, or another doubt; inactive means no such curve, though single readings can be large or run the other way.

SMILES | Pf growth 96h | NS1 function inh | Shiga toxin inh | Pf growth 48h | Cycloheximide cs
Cc1ccc(Cn2c(O)c(N=NC(=S)Nc3ccccc3F)c3ccccc32)cc1 | 12% | nt | 8 | ? | -1
Cc1c(Cl)cccc1NC(=O)CNC(=O)CCCc1nc2ccccc2c(=O)[nH]1 | -1% | nt | nt | 0% | nt
CC1=C/C(=N\OC(=O)/C=C/c2ccccc2)C(C)=CC1=O | ? | ? | -7 | 8% | -4
O=C(CC(c1ccco1)S(=O)(=O)c1ccccc1)c1ccccc1 (configuration not stated) | 13% | nt | 110* | 39% | 42*
COc1cc2c(cc1OC)-c1cc(NC3CCCC3)nc(=O)n1CC2 | 6%[5.75 µM] | -13% | -16 | ? | -1
CCCOP(=O)(O)c1c([N+](=O)[O-])cc(C(F)(F)F)cc1[N+](=O)[O-] (tested in a mixture with another compound) | -9% | 15% | 42 | nt | 14*
O=C(NC(=S)Nc1cccnc1Cl)c1ccc(Cl)cc1 | -5% | -44% | 114* | 46% | 50*
Cc1ccc(C)c(C(=N)c2ccccc2Cc2ccccc2)c1 | nt | -32% | nt | nt | nt
O=c1c2ccccc2nc2sc3ccccc3n12 | 31% | -13% | 97* | 102% | 20*
CC1CCC(C(C)C)C(OCC(O)CN2CCN(Cc3ccccc3)CC2)C1 (configuration not stated) | ? | -53% | -9 | 12µM* | -3
Cc1cc(C(=O)Cn2nc(C(=O)O)c3ccccc3c2=O)c(C)n1-c1ccccc1 | 103% | 16% | 95* | 99% | 59*
COc1ccc(CCNC(=O)Nc2cccc([N+](=O)[O-])c2)cc1 | 13µM* | nt | 10 | 17% | -3
COc1cc(C(=O)N(Cc2ccc(F)cc2)C2CCS(=O)(=O)C2)cc(OC)c1OC (configuration not stated) | 8.3µM* | -10% | -7 | ? | 0
CC1(C)Cc2c(cnn2-c2cccc(F)c2)C(NC(=O)CCN2CCCC2=O)C1 (configuration not stated) | 19% | -7% | 11 | 41% | 11
COc1ccc(CCN(Cc2cc3ccc(C)cc3[nH]c2=O)C(C)=O)cc1OC | -2% | 1% | -5 | 2.3µM* | -3
NC(=O)c1c(NC(=O)Cc2cccs2)sc2c1CCC2 | 38% | 1% | 19* | 36% | 16*
CCCCC[C@]12Cc3ccccc3C(O1)c1c(cc(C)oc1=O)O2 | 0.67µM* | 0% | i | 23%[5.75 µM] | 0
CCC(CO)NC(=O)c1cccc(S(=O)(=O)N2c3ccccc3CC2C)c1 (configuration not stated) | ? | -4% | -7 | ? | -6
Cc1ccc(SCC(=O)NCCCc2ccccc2)cc1 | 0% | -13% | -16 | 14% | 4
COCCn1c(SCC(=O)N2CCc3ccccc3C2)nc2cc(Cl)ccc2c1=O | 9.3µM* | 15% | -3 | ? | -5
O=C(NCCO)c1cccc(Cl)c1 | 37% | -6% | -8 | nt | 1
COC(=O)c1scc(C)c1N/N=C(\C)c1ccc(F)cc1F | 2.1µM* | -1% | -5 | nt | -4
COc1ccc(N2CCN(CCC(O)c3ccc4ccccc4c3)CC2)cc1 (configuration not stated) | -14% | 0% | 9 | 3.3µM* | 1
COc1cc(/C=C/c2nc3ccc([N+](=O)[O-])cc3s2)ccc1OCC(=O)O | 116% | 5% | -1 | 17% | 13
COc1cc2c(cc1NC(=O)c1cccnc1)oc1ccccc12 | 106% | -176% | 57 | nt | 29*
SMILES | Pf growth 96h | NS1 function inh | Shiga toxin inh | Pf growth 48h | Cycloheximide cs
COc1ccc(S(=O)(=O)NC2CC2)cc1Cl | 2.3µM* | 10% | nt | -23% | -2
Cc1ccc(C(=O)Nc2ccc(N3CCOCC3)cc2)cc1 | ? | -5% | 36 | ? | 65*
COc1cc(COc2ccc3c(C)c(Cc4ccccc4)c(=O)oc3c2)cc(OC)c1OC | ? | 6% | -27 | 8.3µM* | -2
O=C(O)CCC(=O)Nc1sc2c(c1C(=O)Nc1cccc3ccccc13)CCCCC2 | ? | 23% | 23 | 6% | 20
O=C(CCc1nnc(Cc2cccc(C(F)(F)F)c2)o1)NCC(F)(F)F | ? | 3% | 16 | 9% | 1
CCn1c(N2CCN(CC(=O)c3c[nH]c4ccccc34)CC2)nc2c1c(=O)[nH]c(=O)n2C | 3% | -52% | -7 | ? | 2
CC(=O)c1coc2ccc(OCC(=O)O)cc12 | 11% | 3% | -1 | -6% | -5
CC(=O)Nc1ccc(N/C=C/C(=O)c2ccco2)cc1 | 5% | -9% | 76* | 232% | 59*
Nc1nn(-c2ccccc2)c(N)c1N=Nc1ccccc1 | 268% | -20% | 102* | 229% | 51*
COc1ccc(-c2cc(N)n(S(=O)(=O)c3c(F)c(F)c(F)c(F)c3F)n2)cc1OC | ? | -95% | 33* | ? | 14*
Cc1cccc(NC(=O)NC2CC(=O)N(c3ccc4c(c3)OCCO4)C2)n1 (configuration not stated) | ? | nt | -19 | -6% | 2
CCOC(=O)c1[nH]c2ccc(OC)cc2c1NC(=O)/C=C/c1ccc2c(c1)OCO2 | 55% | 24% | 19 | -4% | 7
CCOC(=O)c1c(NC(=O)COc2ccccc2C#N)sc2c1CC(C)(C)NC2(C)C | 5.2µM* | -1% | -12 | 12µM* | -3
Cc1ccc(C(C(=O)Nc2ccc(C(C)C)cc2)N(C)C(=O)c2ccc(=O)[nH]c2)cc1 (configuration not stated) | 330% | nt | -8 | ? | -6
CCOc1ccc(NC(=O)C2CCC(CNc3c(N4CCC(C)CC4)c(=O)c3=O)CC2)cc1 (configuration not stated) | 2.3µM* | 3% | -8 | 4.1µM* | -3
CC(C)(C)CN1CCN(Cc2c[nH]c3ccccc23)CC1CCO (configuration not stated) | ? | ? | 0 | 6% | -1
CCCCCn1c(CN2CCN(c3cccc(Cl)c3)CC2)nc2c1c(=O)[nH]c(=O)n2C | ? | -35% | -3 | 13µM* | -4
O=C(/C=C/Nc1ccc(F)cc1)c1ccc(Oc2ncccn2)cc1 | 15% | -3% | 38 | 30% | 15*
Cc1nc2nc(C)c(NS(=O)(=O)c3ccc(C4CCCCC4)cc3)c(=O)n2[nH]1 | ? | 10% | -8 | 16% | -4
CCOC(=O)c1snc(-c2ccc(F)cc2)c1N | nt | -15% | 103* | 73% | 35*
CCN(CC(=O)NC(c1ccccc1)c1ccccc1)Cc1nc2ccccc2c(=O)[nH]1 | 7.4µM* | -4% | 12 | 12µM* | -2
CN1CCN(C(c2ccc(Cl)cc2)c2cc(Cl)c3cccnc3c2O)CC1 (configuration not stated) | ? | -104% | 5 | ? | 3
O=C(c1ccc(Cl)nc1)N1CCc2ccccc2C1 | 2% | -8% | -10 | nt | -1
Cc1ccc(S(=O)(=O)N2CCC(C(=O)OCC(=O)N3CCCC(C)C3)CC2)cc1C (configuration not stated) | 21% | nt | nt | ? | nt
CC1(C)CC(=O)C(C(=O)/C=C/NCCc2ccccc2)C(=O)C1 | nt | 2% | -5 | 7% | -1
S=C(Nc1ccccc1Cl)Nc1ccc(Cl)cc1Cl | ? | -1% | 10 | 27% | 1
O=C(N/N=C/C(Br)=C/c1ccccc1)c1ccncc1 | 15µM* | -32% | 73* | 10µM* | 38*
COc1cccc(NC(=O)COC(=O)c2ccccc2F)c1 | -14% | 6% | 9 | 9% | 8
